# According to PubChem BioAssay AID2284129 (EPA ToxCast):
# The source made the active and inactive calls. How the source made its calls: active means hit-call score of the fitted dose curve at least 0.9, where 1 is the maximum; inactive means score below 0.9.
# Molecular target: human Cyclooxygenase COX2, PTGS2 (gene 5743) (UniProt P35354)
# Assay: ERF_FR_ENZ_hPTGS2: Eurofins (ERF) Enzymatic LeadHunter Assay for human Cyclooxygenase COX2, conducted at France lab site
# Description: ERF_FR_ENZ_hPTGS2 is a biochemical, single-readout assay that uses extracted gene-proteins in a cell-free assay. Measurements were taken 0.083 hour after chemical dosing in a 96-well plate. See COX2 Human Cyclooxygenase Enzymatic Assay, Cerep.ERF_FR_ENZ_hPTGS2 is an assay component calculated from the ERF_FR_ENZ_hPTGS2 assay. It is designed to measure enzyme activity using a type of enzyme reporter as detected by fluorescence intensity with fluorimetry technology.Data from the assay component ERF_FR_ENZ_hPTGS2 was analyzed at the assay endpoint, ERF_FR_ENZ_hPTGS2, in the positive analysis fitting direction relative to DMSO as the negative control and baseline of activity. Using a type of enzyme reporter, loss-of-signal activity can be used to understand changes in binding as they relate to gene PTGS2. To generalize the intended target to other relatable targets, this assay endpoint is annotated to the stress response intended target family, where the subfamily is cyclooxygenase.
# Human cells are incubated for 5 minutes at room temprature with Arachidonic acid (1.2uM) + ADHP (25 uM) as sunstrate and ns-398 as control inhibitor. Test Sample Requirements: Minimum for 1) Screen: 60 ul of 10 mM stock -OR- 1 mg (pre-weighed) for 10 uM final testing. 2) Dose Response: 90 ul of 10 mM stock -OR- 1 mg (pre-weighed) for a top concentration at 10 uM.
# human Cyclooxygenase COX2, PTGS2 (gene 5743), sequence (P35354 whole entry, looked up): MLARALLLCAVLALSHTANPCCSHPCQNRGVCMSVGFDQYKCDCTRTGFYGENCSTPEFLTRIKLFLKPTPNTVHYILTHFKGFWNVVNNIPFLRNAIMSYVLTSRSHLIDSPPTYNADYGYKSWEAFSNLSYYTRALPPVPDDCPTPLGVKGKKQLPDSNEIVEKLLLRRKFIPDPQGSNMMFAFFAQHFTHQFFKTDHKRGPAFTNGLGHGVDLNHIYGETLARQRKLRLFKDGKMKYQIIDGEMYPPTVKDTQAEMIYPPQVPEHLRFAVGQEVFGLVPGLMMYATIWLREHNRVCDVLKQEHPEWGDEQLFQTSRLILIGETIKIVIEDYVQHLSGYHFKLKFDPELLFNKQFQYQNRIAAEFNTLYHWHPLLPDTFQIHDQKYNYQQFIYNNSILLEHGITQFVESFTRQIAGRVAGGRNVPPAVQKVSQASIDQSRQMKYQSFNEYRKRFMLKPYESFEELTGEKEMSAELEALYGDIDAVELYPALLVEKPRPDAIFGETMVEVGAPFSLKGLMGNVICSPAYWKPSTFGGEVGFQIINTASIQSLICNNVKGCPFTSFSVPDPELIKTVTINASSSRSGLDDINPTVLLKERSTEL
row,Structure (SMILES),AC50
1,COc1cc(CCC(=O)CC(=O)CCc2ccc(O)c(OC)c2)ccc1O,0.274 µM (active)
